PubChem BioAssay AID602399 (Sanford-Burnham Center for Chemical Genomics, 2012)
Values joined by “and” are separate entries in the source; they are usually repeats but may differ in a detail not shown here. Equal entries are not always repeated. About 2,800 (0.78%) of roughly 360,000 compounds were called active. No stated cut-off is given here; in the data, active means inhibition above about 26%; inactive means the rest. The entries come from a sample that favours actives as a whole.

The molecules below were run on Nicotinate-nucleotide adenylyltransferase NadD (Staphylococcus aureus N315) (assay: S. aureus NadD enzyme activity blockers – biochemical, colorimetric, uHTS, primary screen (AID 602399)). Details: purified NadD enzyme, colorimetric absorbance read-out; at 20 µM; stronger effect = higher value.

SMILES	inhibition
Nc1nc2c(ncn2[C@@H]2O[C@H](CNS(=O)(=O)N3CCc4ccccc4C3)[C@@H](O)[C@H]2O)c(=O)[nH]1	1.88% (inactive)
CCCN(c1ccc(C(C)C)cc1)S(=O)(=O)c1c(C)[nH]c(=O)[nH]c1=O	6.85% (inactive)
N#CC1=C(N)Oc2c(sc3ccccc23)C1c1ccco1 (stereo not given)	33.4% (active)
Cc1ccc(-n2c(=O)cc(N3CCN(Cc4ccccc4)CC3)[nH]c2=O)cc1	4.3% (inactive)
O=C(O)CC/C(=C\c1cc2c(cc1Br)OCO2)c1nc2ccccc2s1	7.94% (inactive)
O=C(NC(=O)N1CCSCC1)c1c(Cl)cccc1Cl	17.8% (inactive)
C=CCN1C(=O)C(O)(CC(=O)c2ccccn2)c2ccccc21 (stereo not given)	13.4% (inactive)
Clc1cccc(N=C2NN=C(c3ccc4c(c3)OCCO4)CS2)c1	31% (active)
Cc1cccc(NC(=O)CSC(N)=O)c1C	-2.73% (inactive)
Cc1ccc(NC(=O)N2CCC(c3nc4c(nnn4Cc4c(F)cccc4Cl)c(=O)[nH]3)CC2)cc1	22.9% (inactive)
Cc1cc(N2C(=O)C(O)=C(C(=O)c3ccc(C)o3)C2c2ccc(OCc3ccccc3)cc2)no1 (stereo not given)	58.6% (active)
CCOC(=O)N1CCN(S(=O)(=O)c2cc3c(cc2C)NC(=O)CO3)CC1	6.26% (inactive)
COc1ccc(N=Nc2ccc(O)c(P(=O)(c3ccccc3)c3ccccc3)c2)cc1	30.9% (active)
COc1ccc([N+](=O)[O-])cc1NC(=O)CC1SC(=Nc2cccc(C)c2C)N(/N=C(\C)c2ccc(C)cc2)C1=O (stereo not given)	26.7% (active)
CC(C)C(NC(=O)c1c(F)cccc1F)C(=O)NCc1ccncc1 (stereo not given)	-4.3% (inactive)
O=C(CCC(=O)N1CCCC1)Nc1ccc([N+](=O)[O-])cc1	-6.64% (inactive)
CC(=O)Nc1ccc(NC(=O)C(C)n2c3ccccc3c3nc(=O)cc(C)n32)cc1 (stereo not given)	1.71% (inactive)
CN1CC(=O)N=C1N	-3.38% (inactive) and -0.141% (inactive)
Cc1cc(C(=O)OC(C)C(=O)NC2CCCCC2C)c(C)o1 (stereo not given)	-0.327% (inactive)
O=C(C[C@H]1C/C=C\C[C@@H](NC(=O)OCC2c3ccccc3-c3ccccc32)C(=O)O[C@@H](c2ccccc2)CNC1=O)N[C@H](CO)Cc1ccccc1	10.3% (inactive)

SMILES	inhibition
COc1cc(/C=C2\C(=N)N3N=C(CC(=O)N4CCOCC4)SC3=NC2=O)cc(OC)c1OC	-3.62% (inactive)
Cn1c(=O)[nH]c(=O)c2c1nc(CN1CCN(c3ccccc3F)CC1)n2CCc1ccccc1	0.696% (inactive)
Cc1cccc(C2C3=C(CCCC3=O)N=C3c4ccccc4C(=O)C32)c1 (stereo not given)	3.15% (inactive)
CCOc1ccc2nc(NCCNC(=O)C(C)(C)C)c(C)cc2c1	-13.1% (inactive)
O=C(OCc1cn(-c2ccc(Cl)c(Cl)c2)nn1)c1ccccc1Cl	0.666% (inactive)
C#Cc1cc(N2CCN(C(=O)c3ccoc3)CC2)n2nc(-c3cccc(Cl)c3)cc2n1	35.4% (active)
CCCCCCC(=O)Nc1nc(C)c(-c2csc(Nc3cccc(OC)c3)n2)s1	17.7% (inactive)
COc1cccc(CN(C)CC(=O)Nc2sc3c(c2C#N)CCC3)c1	-5.48% (inactive)
CN(Cc1nc2ccc(F)cc2[nH]1)Cc1nc(CC2CC2)no1	-3.27% (inactive)
Cc1nn(CC(=O)Nc2ccc3c(c2)nc(CN2CCCCC2)n3C)c(=O)c2ccccc12	-0.187% (inactive)
COc1ccc(/C=C(\C#N)C(=O)NCCCn2ccnc2)cc1	-0.938% (inactive)
CC(=O)c1c(C)[nH]c(C(=O)COC(=O)c2cccc(S(=O)(=O)N(C)c3ccccc3)c2)c1C	-2.3% (inactive)
CC/C(=N\O)C(C)(C)/[N+]([O-])=C/c1ccc(Br)cc1	-4.93% (inactive)
Cc1noc(C)c1NC(=O)Nc1cccc2c1O[C@H](CN(C)C(=O)Nc1ccccc1)[C@@H](C)CN([C@H](C)CO)C2=O	-4.23% (inactive)
O=C1CCCN1C(=O)COc1ccc([N+](=O)[O-])cc1	0.0869% (inactive)
COCCNC(=O)C(c1ccc(C)cc1)N(C(=O)CCC(=O)Nc1ccccn1)c1cccc(C)c1 (stereo not given)	-8.33% (inactive)
CC(=O)Nc1ccc(Nc2cc(C)nc(Nc3ccc(NC(C)=O)cc3)n2)cc1	32.4% (active)
CC(=O)N1CCc2ccc(N)cc21	-3.06% (inactive)
COCCN(C(=O)C(C)N1C(=O)c2ccccc2C1=O)c1c(N)n(CC(C)C)c(=O)[nH]c1=O (stereo not given)	0.415% (inactive)
Cc1nn(-c2ccccc2)c(C)c1/C=N/NC(=O)CSc1nc2ccccc2c(=O)n1-c1ccccc1	30.2% (active)

SMILES	inhibition
CCOC(=O)N1CCC(NC(=O)CCc2cn(C)c3ccccc23)CC1	0.741% (inactive)
Cc1c(C#N)c(NC(=O)c2ccccc2)n(Cc2ccccc2)c1C	-5.49% (inactive)
Cc1c(C(=O)OC(C)C)sc(NC(=O)c2cccnc2)c1C#N	7.06% (inactive)
O=C(O)CCC(=O)NCc1ccc(C(=O)O)cc1	-1.86% (inactive)
O=C1/C(=C/c2coc3ccc(O)cc3c2=O)SC(=S)N1c1ccccc1	44.8% (active)
CC(Oc1cccc(Cl)c1)C(=O)NC1CC(C)(C)NC(C)(C)C1 (stereo not given)	-1.75% (inactive)
CC(C)Oc1ccc(CCc2nnc(SCC(=O)O)n2-c2ccccc2)cc1	-4.23% (inactive)
Cc1ccc(N2C(=O)C3N=NN(CC(=O)N4N=C(c5cccc6ccccc56)CC4c4ccccc4)C3C2=O)cc1 (stereo not given)	45.4% (active)
Cc1[nH]c2ccccc2c1SCC(=O)Nc1nccs1	-2.1% (inactive)
O=C(N/N=C/c1ccoc1)c1ccc(Cl)cc1Cl	-0.584% (inactive)
CCOc1cc(/C=C2/N=C(c3ccc(C(C)(C)C)cc3)OC2=O)cc(Cl)c1OS(C)(=O)=O	71.7% (active)
Cc1ccc(C2CC(c3cccc(Br)c3)n3nc(N)nc3N2)cc1 (stereo not given)	7.54% (inactive)
Cc1ccc(S(=O)(=O)NC(=O)COc2ccccc2C)cc1	-3.06% (inactive)
CCSC1=NCCN1C(=O)c1ccc(S(=O)(=O)N(CC)CC)cc1	3.55% (inactive)
NC(=O)C1CC(=O)N(c2ccc(OCC(=O)NCc3ccccc3)cc2)C1 (stereo not given)	1.55% (inactive)
C/C(=N\NC(=O)CSc1nc2ccccc2c(=O)n1-c1ccccc1C)c1cccs1	2.02% (inactive)
Cc1cc(C=O)c(C)n1-c1ccc(NC2CCCCC2)c([N+](=O)[O-])c1	0.0872% (inactive)
O=C(NC(Cc1c[nH]c2ccccc12)C(=O)N/N=C/c1ccc(Br)cc1)c1cccs1 (stereo not given)	32% (active)
COc1cc(CNC2CCCC2)c(Br)cc1OCc1ccccc1	-2.14% (inactive)
CCOc1ccc(CCN2C(=S)N([C@@H](CC(C)C)CN3CCC[C@@H]3CN3C(=S)NC[C@@H]3Cc3ccc(O)cc3)C[C@@H]2CC(C)C)cc1	26.6% (inactive)
